Test results from the supplement of paper PMC4466140.

target: AgAbp1; assay: SPOT peptide array binding signal intensity (averaged, normalized) (arbitrary units (background-subtracted, floor 0; scale differs between SH3 domains)); higher = stronger binding of the SH3 domain to the peptide
Procedure, shortened: (§1)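 To measure binding, SH3 domains from four yeast species were fused to GST, expressed in E. coli BL21(DE3) and purified on glutathione Sepharose. Each domain was incubated at 10 μg/ml overnight at 4°C on cellulose membranes with synthetic 15-mer peptides whose cysteines were replaced by serines. Anti-GST antibody, an HRP anti-mouse secondary and luminol were used for detection, and images were quantified with Genespotter. Reported binding signal is normalized, background-subtracted spot intensity averaged over replicates, in arbitrary units that differ between domains.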

Row | Binder | SPOT peptide array binding signal intensity
1 | RRRIAYPFYPFKKLG | 69

target: AgBbc1; assay: as above
Procedure, shortened: as §1

Row | Binder | SPOT peptide array binding signal intensity
2 | RRRIAYPFYPFKKLG | ≤ 0

target: AgBem1-D1; assay: as above
Procedure, shortened: as §1

Row | Binder | SPOT peptide array binding signal intensity
3 | RRRIAYPFYPFKKLG | 22

target: AgBzz1-D1; assay: as above
Procedure, shortened: as §1

Row | Binder | SPOT peptide array binding signal intensity
4 | RRRIAYPFYPFKKLG | 32.5

target: AgBzz1-D2; assay: as above
Procedure, shortened: as §1

Row | Binder | SPOT peptide array binding signal intensity
5 | RRRIAYPFYPFKKLG | 9

target: AgCyk3; assay: as above
Procedure, shortened: as §1

Row | Binder | SPOT peptide array binding signal intensity
6 | RRRIAYPFYPFKKLG | 1

target: AgFus1; assay: as above
Procedure, shortened: as §1

Row | Binder | SPOT peptide array binding signal intensity
7 | RRRIAYPFYPFKKLG | 337

target: AgHof1; assay: as above
Procedure, shortened: as §1

Row | Binder | SPOT peptide array binding signal intensity
8 | RRRIAYPFYPFKKLG | 8.75

target: AgHse1; assay: as above
Procedure, shortened: as §1

Row | Binder | SPOT peptide array binding signal intensity
9 | RRRIAYPFYPFKKLG | 914

target: AgLsb1; assay: as above
Procedure, shortened: as §1

Row | Binder | SPOT peptide array binding signal intensity
10 | RRRIAYPFYPFKKLG | 1.5

target: AgLsb4; assay: as above
Procedure, shortened: as §1

Row | Binder | SPOT peptide array binding signal intensity
11 | RRRIAYPFYPFKKLG | 19.5

target: AgMyo5; assay: as above
Procedure, shortened: as §1

Row | Binder | SPOT peptide array binding signal intensity
12 | RRRIAYPFYPFKKLG | 1.75

target: AgNbp2; assay: as above
Procedure, shortened: as §1

Row | Binder | SPOT peptide array binding signal intensity
13 | RRRIAYPFYPFKKLG | 124

target: AgRvs167; assay: as above
Procedure, shortened: as §1

Row | Binder | SPOT peptide array binding signal intensity
14 | RRRIAYPFYPFKKLG | 6.5

target: AgSho1; assay: as above
Procedure, shortened: as §1

Row | Binder | SPOT peptide array binding signal intensity
15 | RRRIAYPFYPFKKLG | 79

target: AgSla1-D1-D2; assay: as above
Procedure, shortened: as §1

Row | Binder | SPOT peptide array binding signal intensity
16 | RRRIAYPFYPFKKLG | 22

target: AgSla1-D3; assay: as above
Procedure, shortened: as §1

Row | Binder | SPOT peptide array binding signal intensity
17 | RRRIAYPFYPFKKLG | ≤ 0

target: CaAbp1-D1; assay: as above
Procedure, shortened: as §1

Row | Binder | SPOT peptide array binding signal intensity
18 | RRRIAYPFYPFKKLG | 482

target: CaAbp1-D2; assay: as above
Procedure, shortened: as §1

Row | Binder | SPOT peptide array binding signal intensity
19 | RRRIAYPFYPFKKLG | 238

target: CaBbc1; assay: as above
Procedure, shortened: as §1

Row | Binder | SPOT peptide array binding signal intensity
20 | RRRIAYPFYPFKKLG | 0.25

target: CaBem1-D1; assay: as above
Procedure, shortened: as §1

Row | Binder | SPOT peptide array binding signal intensity
21 | RRRIAYPFYPFKKLG | 23

target: CaBzz1-D1; assay: as above
Procedure, shortened: as §1

Row | Binder | SPOT peptide array binding signal intensity
22 | RRRIAYPFYPFKKLG | 21

target: CaBzz1-D2; assay: as above
Procedure, shortened: as §1

Row | Binder | SPOT peptide array binding signal intensity
23 | RRRIAYPFYPFKKLG | 9.5

target: CaCyk3; assay: as above
Procedure, shortened: as §1

Row | Binder | SPOT peptide array binding signal intensity
24 | RRRIAYPFYPFKKLG | 1

target: CaFus1; assay: as above
Procedure, shortened: as §1

Row | Binder | SPOT peptide array binding signal intensity
25 | RRRIAYPFYPFKKLG | 672

target: CaHof1; assay: as above
Procedure, shortened: as §1

Row | Binder | SPOT peptide array binding signal intensity
26 | RRRIAYPFYPFKKLG | 0.5

target: CaHse1; assay: as above
Procedure, shortened: as §1

Row | Binder | SPOT peptide array binding signal intensity
27 | RRRIAYPFYPFKKLG | 47.8

target: CaLsb1; assay: as above
Procedure, shortened: as §1

Row | Binder | SPOT peptide array binding signal intensity
28 | RRRIAYPFYPFKKLG | ≤ 0

target: CaLsb4; assay: as above
Procedure, shortened: as §1

Row | Binder | SPOT peptide array binding signal intensity
29 | RRRIAYPFYPFKKLG | 15

target: CaMyo5; assay: as above
Procedure, shortened: as §1

Row | Binder | SPOT peptide array binding signal intensity
30 | RRRIAYPFYPFKKLG | 0.25

target: CaNbp2; assay: as above
Procedure, shortened: as §1

Row | Binder | SPOT peptide array binding signal intensity
31 | RRRIAYPFYPFKKLG | 565

target: CaRvs167; assay: as above
Procedure, shortened: as §1

Row | Binder | SPOT peptide array binding signal intensity
32 | RRRIAYPFYPFKKLG | 13.3

target: CaRvs167-3; assay: as above
Procedure, shortened: as §1

Row | Binder | SPOT peptide array binding signal intensity
33 | RRRIAYPFYPFKKLG | 62.5

target: CaSho1; assay: as above
Procedure, shortened: as §1

Row | Binder | SPOT peptide array binding signal intensity
34 | RRRIAYPFYPFKKLG | 486

target: CaSla1-D1-D2; assay: as above
Procedure, shortened: as §1

Row | Binder | SPOT peptide array binding signal intensity
35 | RRRIAYPFYPFKKLG | ≤ 0

target: CaSla1-D3; assay: as above
Procedure, shortened: as §1

Row | Binder | SPOT peptide array binding signal intensity
36 | RRRIAYPFYPFKKLG | 2.5

target: ScAbp1; assay: as above
Procedure, shortened: as §1

Row | Binder | SPOT peptide array binding signal intensity
37 | RRRIAYPFYPFKKLG | 103

target: ScBbc1; assay: as above
Procedure, shortened: as §1

Row | Binder | SPOT peptide array binding signal intensity
38 | RRRIAYPFYPFKKLG | ≤ 0

target: ScBem1-D1; assay: as above
Procedure, shortened: as §1

Row | Binder | SPOT peptide array binding signal intensity
39 | RRRIAYPFYPFKKLG | 16

target: ScBzz1-D1; assay: as above
Procedure, shortened: as §1

Row | Binder | SPOT peptide array binding signal intensity
40 | RRRIAYPFYPFKKLG | 6

target: ScBzz1-D2; assay: as above
Procedure, shortened: as §1

Row | Binder | SPOT peptide array binding signal intensity
41 | RRRIAYPFYPFKKLG | 14

target: ScCyk3; assay: as above
Procedure, shortened: as §1

Row | Binder | SPOT peptide array binding signal intensity
42 | RRRIAYPFYPFKKLG | 38.5

target: ScFus1; assay: as above
Procedure, shortened: as §1

Row | Binder | SPOT peptide array binding signal intensity
43 | RRRIAYPFYPFKKLG | 230

target: ScHof1; assay: as above
Procedure, shortened: as §1

Row | Binder | SPOT peptide array binding signal intensity
44 | RRRIAYPFYPFKKLG | 0.5

target: ScHse1; assay: as above
Procedure, shortened: as §1

Row | Binder | SPOT peptide array binding signal intensity
45 | RRRIAYPFYPFKKLG | 1700

target: ScLsb1; assay: as above
Procedure, shortened: as §1

Row | Binder | SPOT peptide array binding signal intensity
46 | RRRIAYPFYPFKKLG | 3.5

target: ScLsb2; assay: as above
Procedure, shortened: as §1

Row | Binder | SPOT peptide array binding signal intensity
47 | RRRIAYPFYPFKKLG | 4

target: ScLsb3; assay: as above
Procedure, shortened: as §1

Row | Binder | SPOT peptide array binding signal intensity
48 | RRRIAYPFYPFKKLG | 104

target: ScLsb4; assay: as above
Procedure, shortened: as §1

Row | Binder | SPOT peptide array binding signal intensity
49 | RRRIAYPFYPFKKLG | 11

target: ScMyo3; assay: as above
Procedure, shortened: as §1

Row | Binder | SPOT peptide array binding signal intensity
50 | RRRIAYPFYPFKKLG | 4

target: ScMyo5; assay: as above
Procedure, shortened: as §1

Row | Binder | SPOT peptide array binding signal intensity
51 | RRRIAYPFYPFKKLG | ≤ 0

target: ScNbp2; assay: as above
Procedure, shortened: as §1

Row | Binder | SPOT peptide array binding signal intensity
52 | RRRIAYPFYPFKKLG | 173

target: ScPex13; assay: as above
Procedure, shortened: as §1

Row | Binder | SPOT peptide array binding signal intensity
53 | RRRIAYPFYPFKKLG | 0.5

target: ScRvs167; assay: as above
Procedure, shortened: as §1

Row | Binder | SPOT peptide array binding signal intensity
54 | RRRIAYPFYPFKKLG | 13.3

target: ScSho1; assay: as above
Procedure, shortened: as §1

Row | Binder | SPOT peptide array binding signal intensity
55 | RRRIAYPFYPFKKLG | 606

target: ScSla1-D1-D2; assay: as above
Procedure, shortened: as §1

Row | Binder | SPOT peptide array binding signal intensity
56 | RRRIAYPFYPFKKLG | ≤ 0

target: ScSla1-D3; assay: as above
Procedure, shortened: as §1

Row | Binder | SPOT peptide array binding signal intensity
57 | RRRIAYPFYPFKKLG | ≤ 0

target: SpAbp1-D1; assay: as above
Procedure, shortened: as §1

Row | Binder | SPOT peptide array binding signal intensity
58 | RRRIAYPFYPFKKLG | 155

target: SpBbc1; assay: as above
Procedure, shortened: as §1

Row | Binder | SPOT peptide array binding signal intensity
59 | RRRIAYPFYPFKKLG | 1

target: SpBzz1-D1; assay: as above
Procedure, shortened: as §1

Row | Binder | SPOT peptide array binding signal intensity
60 | RRRIAYPFYPFKKLG | 37

target: SpBzz1-D2; assay: as above
Procedure, shortened: as §1

Row | Binder | SPOT peptide array binding signal intensity
61 | RRRIAYPFYPFKKLG | ≤ 0

target: SpCyk3; assay: as above
Procedure, shortened: as §1

Row | Binder | SPOT peptide array binding signal intensity
62 | RRRIAYPFYPFKKLG | ≤ 0

target: SpHof1; assay: as above
Procedure, shortened: as §1

Row | Binder | SPOT peptide array binding signal intensity
63 | RRRIAYPFYPFKKLG | 37.5

target: SpHof1-2; assay: as above
Procedure, shortened: as §1

Row | Binder | SPOT peptide array binding signal intensity
64 | RRRIAYPFYPFKKLG | 12.5

target: SpHof1-3; assay: as above
Procedure, shortened: as §1

Row | Binder | SPOT peptide array binding signal intensity
65 | RRRIAYPFYPFKKLG | 225

target: SpHse1; assay: as above
Procedure, shortened: as §1

Row | Binder | SPOT peptide array binding signal intensity
66 | RRRIAYPFYPFKKLG | 745

target: SpLsb1; assay: as above
Procedure, shortened: as §1

Row | Binder | SPOT peptide array binding signal intensity
67 | RRRIAYPFYPFKKLG | 1.5

target: SpLsb4; assay: as above
Procedure, shortened: as §1

Row | Binder | SPOT peptide array binding signal intensity
68 | RRRIAYPFYPFKKLG | 47

target: SpMyo1; assay: as above
Procedure, shortened: as §1

Row | Binder | SPOT peptide array binding signal intensity
69 | RRRIAYPFYPFKKLG | 2.5

target: SpNbp2; assay: as above
Procedure, shortened: as §1

Row | Binder | SPOT peptide array binding signal intensity
70 | RRRIAYPFYPFKKLG | 394

target: SpPex13; assay: as above
Procedure, shortened: as §1

Row | Binder | SPOT peptide array binding signal intensity
71 | RRRIAYPFYPFKKLG | 5.5

target: SpRvs167; assay: as above
Procedure, shortened: as §1

Row | Binder | SPOT peptide array binding signal intensity
72 | RRRIAYPFYPFKKLG | 7.33

target: SpSla1-D1-D2; assay: as above
Procedure, shortened: as §1

Row | Binder | SPOT peptide array binding signal intensity
73 | RRRIAYPFYPFKKLG | ≤ 0

target: SpSla1-D3; assay: as above
Procedure, shortened: as §1

Row | Binder | SPOT peptide array binding signal intensity
74 | RRRIAYPFYPFKKLG | 1.5
